Screening data deposited in PubChem BioAssay by Broad Institute.
IDE exosite FP – insulin-degrading enzyme (human) exo-site inhibition; P14735; AID 1259349; 6.3% of 17,000 active; z-score at 20 µM; purified IDE, FL-6b probe fluorescence polarization; hits give low values;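 active means z-score of -3 or lower, meaning strong loss of probe binding signal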;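 further: His-tagged human IDE residues 42-1019 made in E. coli with 30 nM FL-6b probe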
Target sequence (P14735 42-1019 limits assumed): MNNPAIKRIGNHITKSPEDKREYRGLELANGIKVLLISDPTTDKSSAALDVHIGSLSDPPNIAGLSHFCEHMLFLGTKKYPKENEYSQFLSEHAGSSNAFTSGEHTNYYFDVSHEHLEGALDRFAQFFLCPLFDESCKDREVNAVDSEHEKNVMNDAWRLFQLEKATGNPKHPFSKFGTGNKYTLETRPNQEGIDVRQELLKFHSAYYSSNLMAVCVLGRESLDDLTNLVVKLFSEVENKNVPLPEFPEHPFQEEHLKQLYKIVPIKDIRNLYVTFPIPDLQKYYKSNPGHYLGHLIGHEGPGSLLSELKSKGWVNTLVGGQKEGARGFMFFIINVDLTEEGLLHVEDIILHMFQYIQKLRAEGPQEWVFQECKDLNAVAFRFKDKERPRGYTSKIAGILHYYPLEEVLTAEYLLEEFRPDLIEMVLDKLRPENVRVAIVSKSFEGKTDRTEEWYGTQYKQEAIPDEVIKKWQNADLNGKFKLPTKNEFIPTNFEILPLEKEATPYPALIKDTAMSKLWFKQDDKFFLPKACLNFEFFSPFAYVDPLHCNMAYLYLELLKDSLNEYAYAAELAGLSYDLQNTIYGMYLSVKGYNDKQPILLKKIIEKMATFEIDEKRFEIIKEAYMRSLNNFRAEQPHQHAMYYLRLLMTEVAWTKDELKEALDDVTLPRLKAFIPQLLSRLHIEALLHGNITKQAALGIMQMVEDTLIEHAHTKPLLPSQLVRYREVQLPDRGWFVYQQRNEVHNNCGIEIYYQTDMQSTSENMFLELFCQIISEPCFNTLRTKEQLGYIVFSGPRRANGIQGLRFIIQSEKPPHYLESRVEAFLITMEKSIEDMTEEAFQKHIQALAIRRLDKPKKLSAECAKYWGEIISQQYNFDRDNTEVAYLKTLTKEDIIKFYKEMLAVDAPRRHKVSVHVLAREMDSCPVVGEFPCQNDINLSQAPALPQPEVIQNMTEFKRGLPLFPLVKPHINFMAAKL
Large screens that a line does not name were inactive; ! = a repeat was not active. This excerpt belongs to a sample that is enriched for hits.

CN(C)CC(=O)N1C[C@H]2[C@@H](c3ccccc31)[C@@H](CO)N2C(=O)c1ccccn1	none
COc1ccccc1CNC(=O)C[C@@H]1CC[C@H]2[C@@H](COC[C@@H](O)CN2Cc2ccc3c(c2)OCO3)O1	none
Cc1cccc(S(=O)(=O)N2CCCCN3[C@H](CO)[C@H](c4ccc(-c5cccnc5)cc4)[C@@H]3C2)c1	none
N#C[C@@H]1[C@@H](c2ccccc2)[C@H](CO)N1C(=O)Nc1cccc(F)c1	none
O=C(CC1CC1)N1CC(=O)N2[C@H](CO)[C@H](c3ccc(C#Cc4cccc(F)c4)cc3)[C@@H]2C1	IDE exosite FP -3.2
CC(=O)N(CC1CCC1)C[C@H]1N[C@H](CO)[C@@H]1c1ccc(C2=CCCC2)cc1	none
N#Cc1ccc(-c2ccc([C@@H]3[C@@H](CO)N4C(=O)CN(C(=O)C5CCCCC5)C[C@H]34)cc2)cc1	none
N#C[C@@H]1[C@H](c2ccccc2C2=CCCC2)[C@@H](CO)N1C(=O)C1CCCC1	none
N#C[C@H]1[C@H](c2ccc(-c3ccccc3F)cc2)[C@H](CO)N1C(=O)C1CCC1	IDE exosite FP -3.1
CCS(=O)(=O)N1CCCCN2[C@H](C1)[C@H](c1ccc(-c3ccccc3C)cc1)[C@@H]2CO	none
CN(C)C(=O)c1ccc(-c2ccccc2[C@@H]2[C@@H](C#N)N(C(=O)C3CCC3)[C@H]2CO)cc1	none
O=C(c1cccnc1)N1CC(=O)N2[C@@H](CO)[C@H](c3ccc(/C=C/c4ccccc4)cc3)[C@@H]2C1	IDE exosite FP -15
O=C(C1CCCCC1)N1CC(=O)N2[C@H](C1)[C@H](c1ccc(-c3ccccc3F)cc1)[C@@H]2CO	none
COc1cccc(S(=O)(=O)N2CCCCN3[C@@H](CO)[C@@H](c4ccc(-c5ccccc5)cc4)[C@@H]3C2)c1	none
CCCC#Cc1ccc([C@@H]2[C@@H](CO)N3C(=O)CN(C(=O)Cc4cccnc4)C[C@H]23)cc1	none
CCCC#Cc1ccc([C@H]2[C@H](CO)N3CCCCN(S(C)(=O)=O)C[C@@H]23)cc1	none
Cc1ccccc1-c1ccc([C@H]2[C@H](CO)N3CCCCN(S(=O)(=O)Cc4ccccc4)C[C@@H]23)cc1	none
CCCNC(=O)N1CC2(C1)CN(C(=O)c1ccccc1)[C@@H](CO)c1[nH]c3cc(OC)ccc3c12	none
CCS(=O)(=O)N1CC2(C1)[C@H](c1ccccc1)[C@@H](CO)N2Cc1ccc(F)cc1	none
C[C@@H]1CN([C@@H](C)CO)C(=O)c2cc(NC(=O)Nc3ccc(C(F)(F)F)cc3)ccc2O[C@@H](C)CCCCO[C@H]1CN(C)S(=O)(=O)c1ccc(Cl)cc1	none
COCC#Cc1ccc([C@@H]2[C@@H](CO)N3C(=O)CN(C(=O)c4ccncc4)C[C@H]23)cc1	none
O=C(c1ccccc1F)N1CC(=O)N2[C@H](CO)[C@H](c3ccc(C#Cc4ccccc4)cc3)[C@@H]2C1	none
c1ncc(-c2ccc(C3[C@@H]4CN(Cc5cocn5)C[C@H]3N4)cc2)cn1 (some centres not stated)	none
O=C(c1ccccn1)N1CC(=O)N2[C@H](CO)[C@H](c3ccc(C#CCc4ccccc4)cc3)[C@@H]2C1	none
COc1cccc(-c2ccc([C@@H]3[C@@H](CO)N4C(=O)CN(C(=O)NC(C)C)C[C@@H]34)cc2)c1	IDE exosite FP -14
Cc1ccccc1S(=O)(=O)N1CCCCN2[C@@H](CO)[C@@H](c3ccc(-c4cccnc4)cc3)[C@@H]2C1	IDE exosite FP -14
CCCC#Cc1ccc([C@H]2[C@@H](CO)N(C(C)=O)[C@@H]2CNC(=O)C2CCC2)cc1	none
Cc1ccccc1-c1ccc(C2[C@@H]3CN(Cc4ccc5c(c4)OCO5)C[C@H]2N3)cc1 (some centres not stated)	IDE exosite FP -4.3!
CCCC(=O)N1CC2(CCN(S(=O)(=O)CC)CC2)c2c(n(C)c3cc(OC)ccc23)[C@H]1CO	none
CC(C)NC(=O)N1CCCCN2[C@H](CO)[C@@H](c3ccc(C#CC4CC4)cc3)[C@@H]2C1	none
COc1ccc(NC(=O)N2CCCCN3[C@H](C2)[C@@H](c2ccc(-c4ccccc4F)cc2)[C@@H]3CO)cc1	none
CC(=O)N1CC(=O)N2[C@H](C1)[C@H](c1ccc(C#CC(C)C)cc1)[C@@H]2CO	none
COc1ccccc1C#Cc1ccc([C@@H]2[C@H]3CN(CCC(F)(F)F)CCCCN3[C@H]2CO)cc1	IDE exosite FP -7.8
COc1ccccc1-c1ccc([C@H]2[C@@H](CO)N(C(=O)C3CCC3)[C@H]2C#N)cc1	none
CS(=O)(=O)N1Cc2cc(C(=O)NCC3CC3)nc(-c3cccc(-c4cncnc4)c3)c2[C@@H]1CCO	none
O=C(c1ccc(F)cc1)N1CC(=O)N2[C@H](C1)[C@H](c1ccc(-c3ccccc3)cc1)[C@@H]2CO	none
O=C(NC[C@@H]1[C@@H](c2ccccc2)[C@H](CO)N1Cc1ccccn1)C1CC1	none
O=C(Nc1cccc(Cl)c1)N1[C@@H]2CNC[C@H]1C2c1ccc(-c2ccccc2)cc1 (some centres not stated)	none
O=C(C[C@H]1CC[C@@H]2[C@H](COC[C@H](O)CN2S(=O)(=O)c2ccccc2)O1)NCC1CCCCC1	none
O=C(c1ccccc1F)N1CC(=O)N2[C@@H](CO)[C@H](c3ccc(-c4ccc(F)cc4)cc3)[C@@H]2C1	none
COc1ccc(C#Cc2ccc([C@H]3[C@@H](CO)N4CCCCN(S(=O)(=O)c5ccccc5)C[C@@H]34)cc2)cc1	none
COc1ccc(C#Cc2ccc([C@H]3[C@H](CO)N4CCCCN(S(=O)(=O)c5ccccc5)C[C@@H]34)cc2)cc1	none
CN(C)CC#Cc1ccc([C@H]2[C@@H](CO)N3CCCCN(C(=O)Nc4ccc(F)cc4)C[C@@H]23)cc1	none
Cc1cccc(S(=O)(=O)N2CCCCN3[C@H](CO)[C@H](c4ccc(-c5cccnc5)cc4)[C@H]3C2)c1	none
C(=C\c1ccc(C2[C@@H]3CN(Cc4cccnc4)C[C@H]2N3)cc1)/c1ccccc1 (some centres not stated)	IDE exosite FP -4.83!
Cc1ccccc1-c1ccc([C@H]2[C@H]3CN(S(C)(=O)=O)CCCCN3[C@H]2CO)cc1	none
CC(C)NC(=O)N1CC(=O)N2[C@H](C1)[C@H](c1ccc(/C=C/c3ccccc3)cc1)[C@@H]2CO	IDE exosite FP -3.8
COc1cccc(C#Cc2ccc([C@H]3[C@H](CO)N4C(=O)CN(C(=O)Cc5ccccc5)C[C@@H]34)cc2)c1	none
CN(C)CC(=O)N1[C@H](CO)[C@H](c2ccc(-c3ccccc3F)cc2)[C@@H]1C#N	none
COc1ccc(-c2ccc([C@H]3[C@@H](CO)N4C(=O)CN(Cc5ccc(C)cc5)C[C@@H]34)cc2)cc1	none
O=C(Nc1ccccc1F)N1CC(=O)N2[C@H](C1)[C@H](c1ccc(C#Cc3ccccc3)cc1)[C@@H]2CO	IDE exosite FP -4.1
Cn1cnc(S(=O)(=O)N2CCCCN3[C@H](C2)[C@H](c2ccc(-c4ccccc4F)cc2)[C@@H]3CO)c1	none
O=C1CN(S(=O)(=O)c2ccccc2)C[C@@H]2[C@H](c3ccc(C#Cc4ccccc4)cc3)[C@H](CO)N12	IDE exosite FP -5.2
COCC#Cc1ccc([C@H]2[C@@H](CO)N3CCCCN(Cc4cccnc4)C[C@H]23)cc1	none
O=S(=O)(c1cccc(Cl)c1)N1[C@@H]2CNC[C@H]1C2c1ccc(-c2cccnc2)cc1 (some centres not stated)	none
O=C(c1ccccc1F)N1CC(=O)N2[C@H](CO)[C@@H](c3ccc(C#Cc4ccccc4)cc3)[C@@H]2C1	none
COCC#Cc1ccc([C@H]2[C@H]3CN(S(=O)(=O)c4ccccc4C)CCCCN3[C@H]2CO)cc1	none
C[C@H]1CNC(=O)[C@H](Cc2ccc(C(F)(F)F)cc2)CCn2nncc2COC1	none
